# Values joined by “and” are separate entries in the source; they are usually repeats but may differ in a detail not shown here. Equal entries are not always repeated. Where a structure was tested more than once in an assay, its records may differ in their call. Active and inactive are the calls of the source. The calls were made as follows: active = hit-call score of the fitted dose curve at least 0.9, where 1 is the maximum; inactive = score below 0.9.
# Assay: BSK_4H_SRB: Viability Assessment in the BioMAP Diversity Plus: 4H Assay (AID 2283027);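 also: cells exposed to compound for 24 h before staining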;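 as to AC50: curves fitted both ways versus DMSO so AC50 may be loss or gain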
# Settings: primary human endothelial cells (HUVEC)
# Outline: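 Cytotoxicity read-out in primary human endothelial cells: after 24 h compound exposure, cells were TCA-fixed (10%), stained with 0.1% SRB and absorbance taken at 560 nm. Values fitted in both directions relative to DMSO.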
Compound,AC50,outcome
O=P(O)(O)CCC(F)(F)C(F)(F)C(F)(F)C(F)(F)C(F)(F)C(F)(F)C(F)(F)C(F)(F)F,42.7 µM (active),inactive
CCC(C)c1ccccc1O (configuration not stated),–,inactive
O=C(O)C(F)(F)OC(F)(F)C(F)(F)OC(F)(F)C(F)(F)OC(F)(F)C(F)(F)C(F)(F)C(F)(F)F,47.9 µM (active) and 52.7 µM (active),–
CCCCCCCCCCCCCCC,–,inactive
O=C1NS(=O)(=O)c2ccccc21,–,inactive
C[C@]12CC[C@@H]3c4ccc(O)cc4CC[C@H]3[C@@H]1C[C@@H](O)[C@@H]2O,–,inactive
CCOC(=O)CN[C@@H](C(=O)N1CC[C@H]1C(=O)NCc1ccc(/C(N)=N/O)cc1)C1CCCCC1,–,inactive
CCCCC(CC)C(=O)OCCOCCOCCOCCOC(=O)C(CC)CCCC (configuration not stated),–,inactive
Clc1ccc(Nc2nnc(Cc3ccncc3)c3ccccc23)cc1,–,inactive
Cc1cccc2c1ccc1ccccc12,–,inactive
CC(C)(C)c1ccc(O)c(O)c1,5.52 µM (active),–
CN(C)c1ccc(C(=C2C=CC(=[N+](C)C)C=C2)c2ccccc2)cc1,0.0527 µM (active),–
O=P(O)(O)CCC(F)(F)C(F)(F)C(F)(F)C(F)(F)C(F)(F)C(F)(F)F,–,inactive
O=S(=O)(O)C(F)(F)C(F)(F)C(F)(F)C(F)(F)C(F)(F)C(F)(F)C(F)(F)C(F)(F)C(F)(F)C(F)(F)F,–,inactive
O=C(NO)c1ccccc1,–,inactive
CC[N+](CC)(CC)Cc1ccccc1,–,inactive
OCC(F)(F)C(F)(F)C(F)(F)C(F)(F)C(F)(F)C(F)(F)C(F)(F)C(F)(F)C(F)(F)C(F)(F)C(F)(F)F,–,inactive
O=C1OC2(c3ccccc31)c1cc(I)c(O)c(I)c1Oc1c2cc(I)c(O)c1I,–,inactive

Compound,AC50,outcome
Cc1[nH]nc2c1N=C(c1ccccc1Cl)c1cc([N+](=O)[O-])ccc1N2,0.733 µM (active),–
O=C(NCc1ncc(C(F)(F)F)cc1Cl)c1c(Cl)cccc1Cl,–,inactive
N=C(N)c1ccc(OCCCCCOc2ccc(C(=N)N)cc2)cc1,–,inactive
C=CC(C)(CCC=C(C)C)OC(C)=O (configuration not stated),34.2 µM (active),–
CCCCCCCCCCCCCCCCCC[N+](C)(C)Cc1ccccc1,2.63 µM (active),–
O=C(O)CCC(F)(F)C(F)(F)C(F)(F)C(F)(F)C(F)(F)C(F)(F)F,–,inactive
Oc1ccc(Cc2ccccc2O)cc1,–,inactive
CCCCC=O,–,inactive
CN(CCO)S(=O)(=O)C(F)(F)C(F)(F)C(F)(F)C(F)(F)C(F)(F)C(F)(F)C(F)(F)C(F)(F)F,–,inactive
COCN(COC)c1nc(N(COC)COC)nc(N(COC)COC)n1,–,inactive
O=C1c2ccc(O)c(O)c2C(=O)c2c(O)ccc(O)c21,–,inactive
OCCN1CN(CCO)CN(CCO)C1,31.5 µM (active),–
CCCCc1oc2ccccc2c1C(=O)c1cc(I)c(OCCN(CC)CC)c(I)c1,13.1 µM (active),–
O=C(O)CCC(F)(F)C(F)(F)C(F)(F)C(F)(F)C(F)(F)F,–,inactive
CN(Cc1cnc2nc(N)nc(N)c2n1)c1ccc(C(=O)N[C@@H](CCC(=O)O)C(=O)O)cc1,–,inactive
O=C(CC(=O)C(F)(F)C(F)(F)C(F)(F)F)c1cccs1,34.4 µM (active) and 44.3 µM (active),–
CS(=O)(=O)c1ccc([C@@H](CC2CCCC2)C(=O)Nc2cnccn2)cc1Cl,19.2 µM (active),–
CC1=NN(c2ccccc2)C(=O)C1,–,inactive
